Data as given in PubChem BioAssay (NCI).
Compounds without any hit were thinned out: in the full panel of roughly 79,000, 15% have a hit. Unmarked numbers belong to inactive results. Active and inactive are the calls of the source. Rule as the data show it: active = growth inhibition above about 70%; inactive = the rest.

Test: NCI Yeast Anticancer Drug Screen. Data for the mlh1 rad18 strain (AID 175)
Settings: S. cerevisiae mlh1 rad18 strain growth inhibition; at 5.0 µM (retest, dose inferred, filed as 0.5); active compounds read high
Outline: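 Yeast w/ defined DNA-repair lesions; compound exposure; growth vs vehicle controls → % inhibition.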

**Q.** Which growth inhibition does the source give for `Cc1cc(NCCCCCCCNc2cc(C)nc3cc(N)ccc23)c2ccc(N)cc2n1` here?
**A.** -3%

**Q.** For `C[C@]12CC[C@H]3[C@@H](CCC4=CC(=O)CC[C@@]43C)[C@@H]1CC[C@@H]2C(=O)C=O`, which growth inhibition is on record?
**A.** 27%

**Q.** For `COc1cc2c[n+](C)c3c4cc(OC)c(OCc5ccccc5)cc4c(OCc4ccccc4)cc3c2cc1OC`, which growth inhibition is on record?
**A.** 18%

**Q.** With `Nc1ncnc2c1c(-c1ccc(Cl)cc1)cn2-c1ccccc1` as the compound, how does the growth inhibition read?
**A.** 13%

**Q.** Which growth inhibition does the source give for `Cc1c[nH]c2nc(C)n(-c3ccccc3)c(=N)c12` here?
**A.** -2%

**Q.** With `COc1ccc(Cc2ccc3c(C)cc(Cl)nc3c2)cc1` as the compound, how does the growth inhibition read?
**A.** 0%

**Q.** For `COC(=O)c1ccc(NCc2c(O)ccc(O)c2Br)cc1Cl`, which growth inhibition is on record?
**A.** 25%

**Q.** With `CC1=CC(=O)c2c(O)c3c(c(O)c2C1=O)C1C(O)C(C3=O)C23C(=O)c4c(O)c(C)cc(O)c4C(O)=C2C(=O)CC(O)C13` (stereo not drawn) as the compound, how does the growth inhibition read?
**A.** 9%

**Q.** With `CC(C)(O)[C@H](CCO)O[Si](c1ccccc1)(c1ccccc1)C(C)(C)C` as the compound, how does the growth inhibition read?
**A.** 23%

**Q.** Which growth inhibition does the source give for `COC(=O)/C(C#N)=C(/SC)N(C)C` here?
**A.** 12%

**Q.** Which growth inhibition does the source give for `N#CC(C(=O)CCCC(=O)Nc1ccc(Cl)cc1)c1ccccc1Cl` (stereo not drawn) here?
**A.** -2%

**Q.** With `FC(F)(F)c1cccc(Nc2ccc3cnc4ccccc4c3c2)c1` as the compound, how does the growth inhibition read?
**A.** 17%

**Q.** With `CN1C(/C=C/c2ccc(O)c3ncccc23)CCC2CCCC(O)C21` (stereo not drawn) as the compound, how does the growth inhibition read?
**A.** 14%

**Q.** Which growth inhibition does the source give for `N#CC1(C#N)C(C#N)(C#N)C12CCCC2` here?
**A.** 5%

**Q.** With `O=C1C(Cl)=C(Cl)C(=O)C2=C1CC(Cl)C(Cl)C2` (stereo not drawn) as the compound, how does the growth inhibition read?
**A.** 95% (active)

**Q.** Which growth inhibition does the source give for `N#CC(/C=C/c1ccccc1)(NO)Nc1cccc(Cl)c1` (stereo not drawn) here?
**A.** 23%

**Q.** With `O=C(O)c1ccccc1C(c1ccccc1)c1ccccc1` as the compound, how does the growth inhibition read?
**A.** 6%

**Q.** For `OCC1(c2ccccc2)OC1c1ccccc1` (stereo not drawn), which growth inhibition is on record?
**A.** -146%

**Q.** With `COc1ccc(NS(=O)(=O)c2ccc(F)cc2)cc1` as the compound, how does the growth inhibition read?
**A.** -15%

**Q.** Which growth inhibition does the source give for `CCn1c2nc(=O)n(C)c(=O)c-2[n+]([O-])c2cc(C)ccc21` here?
**A.** 0%

**Q.** For `O=[N+]([O-])C(=C(Nc1ccccc1)Nc1ccccc1)C(Cl)=C(Cl)Cl`, which growth inhibition is on record?
**A.** 99% (active)

**Q.** Which growth inhibition does the source give for `CCC/C(=N\NC(=S)N(C)C)c1ccccn1` here?
**A.** 94% (active)

**Q.** With `O=C(CSc1cc[o+]cc1)c1cccc([N+](=O)[O-])c1` as the compound, how does the growth inhibition read?
**A.** -3%

**Q.** Which growth inhibition does the source give for `CC12CCC(c3sc(N)c(C#N)c31)C2(C)C` (stereo not drawn) here?
**A.** -36%

**Q.** Which growth inhibition does the source give for `N#CC(C#N)=C(C1CC1)C1CC1` here?
**A.** -95%

**Q.** With `Cc1c(N=Nc2cccc(F)c2)c(-c2ccccc2)nn1C(N)=S` as the compound, how does the growth inhibition read?
**A.** 0%

**Q.** Which growth inhibition does the source give for `CN1COc2c(Cl)cc(Cl)cc2C1` here?
**A.** -1%

**Q.** For `O=C1CCCCO1`, which growth inhibition is on record?
**A.** 0%

**Q.** Which growth inhibition does the source give for `Nc1cc2c(cc1/C=C(\C(=O)O)c1ccccc1)OCO2` here?
**A.** -3%

**Q.** Which growth inhibition does the source give for `Cc1cc2c(cc1C)C(=O)OC2=O` here?
**A.** -2%

**Q.** For `C(/Cc1ccc2c(c1)OCO2)=N\NC1=NCCCCN1`, which growth inhibition is on record?
**A.** 0%

**Q.** With `CCCCCCCCN(CCCCCCCC)CC(O)c1cc(-c2ccc(OC)cc2)nc2cc(Cl)ccc12` (stereo not drawn) as the compound, how does the growth inhibition read?
**A.** 7%

**Q.** Which growth inhibition does the source give for `Cc1cc(C(=O)CBr)c(CN2C(=O)c3ccccc3C2=O)c(=O)n1C` here?
**A.** 64%

**Q.** For `O=C(O)c1ccccc1-c1c2ccc(=O)c(Br)c-2oc2c(Br)c(O)ccc12`, which growth inhibition is on record?
**A.** 49%

**Q.** With `O=C(Nc1cccc(NC(=O)c2cc(=O)c3ccccc3o2)n1)c1cc(=O)c2ccccc2o1` as the compound, how does the growth inhibition read?
**A.** 24%

**Q.** Which growth inhibition does the source give for `COC(=O)c1nc(=S)[nH]c(C(=O)OC)c1C(=O)c1ccc([N+](=O)[O-])cc1` here?
**A.** -2%

**Q.** Which growth inhibition does the source give for `COC1/C=C\C=C(/C)C(=O)Nc2cc3nc4cc(Br)ccc4oc-3c(c2=O)CC(C)CC(OC)C(O)C(C)/C=C(\C)C1OC(N)=O` (stereo not drawn) here?
**A.** 81% (active)

**Q.** Which growth inhibition does the source give for `NC(=S)C(=S)N/C=C(/c1ccc(Cl)cc1)S(=O)(=O)Cc1ccc(Cl)cc1` here?
**A.** 4%

**Q.** Which growth inhibition does the source give for `O=C(Cc1ccccc1)c1ccccc1C(=O)NNc1ccccc1` here?
**A.** 5%

Same assay, conditions: S. cerevisiae mlh1 rad18 strain growth inhibition; at 50.0 µM (retest, dose inferred, filed as 5.0); active compounds read high

**Q.** Which growth inhibition does the source give for `Cc1cc(NCCCCCCCNc2cc(C)nc3cc(N)ccc23)c2ccc(N)cc2n1` here?
**A.** 83% (active)

**Q.** With `C[C@]12CC[C@H]3[C@@H](CCC4=CC(=O)CC[C@@]43C)[C@@H]1CC[C@@H]2C(=O)C=O` as the compound, how does the growth inhibition read?
**A.** 74% (active)

**Q.** For `COc1cc2c[n+](C)c3c4cc(OC)c(OCc5ccccc5)cc4c(OCc4ccccc4)cc3c2cc1OC`, which growth inhibition is on record?
**A.** 95% (active)

**Q.** For `Nc1ncnc2c1c(-c1ccc(Cl)cc1)cn2-c1ccccc1`, which growth inhibition is on record?
**A.** 76% (active)

**Q.** Which growth inhibition does the source give for `Cc1c[nH]c2nc(C)n(-c3ccccc3)c(=N)c12` here?
**A.** -2%

**Q.** Which growth inhibition does the source give for `COc1ccc(Cc2ccc3c(C)cc(Cl)nc3c2)cc1` here?
**A.** 93% (active)

**Q.** For `COC(=O)c1ccc(NCc2c(O)ccc(O)c2Br)cc1Cl`, which growth inhibition is on record?
**A.** 98% (active)

**Q.** With `CC1=CC(=O)c2c(O)c3c(c(O)c2C1=O)C1C(O)C(C3=O)C23C(=O)c4c(O)c(C)cc(O)c4C(O)=C2C(=O)CC(O)C13` (stereo not drawn) as the compound, how does the growth inhibition read?
**A.** 96% (active)

**Q.** Which growth inhibition does the source give for `CC(C)(O)[C@H](CCO)O[Si](c1ccccc1)(c1ccccc1)C(C)(C)C` here?
**A.** 97% (active)

**Q.** Which growth inhibition does the source give for `COC(=O)/C(C#N)=C(/SC)N(C)C` here?
**A.** 11%

**Q.** Which growth inhibition does the source give for `N#CC(C(=O)CCCC(=O)Nc1ccc(Cl)cc1)c1ccccc1Cl` (stereo not drawn) here?
**A.** 4%

**Q.** With `FC(F)(F)c1cccc(Nc2ccc3cnc4ccccc4c3c2)c1` as the compound, how does the growth inhibition read?
**A.** 95% (active)

**Q.** Which growth inhibition does the source give for `CN1C(/C=C/c2ccc(O)c3ncccc23)CCC2CCCC(O)C21` (stereo not drawn) here?
**A.** 96% (active)

**Q.** Which growth inhibition does the source give for `N#CC1(C#N)C(C#N)(C#N)C12CCCC2` here?
**A.** 91% (active)

**Q.** Which growth inhibition does the source give for `O=C1C(Cl)=C(Cl)C(=O)C2=C1CC(Cl)C(Cl)C2` (stereo not drawn) here?
**A.** 99% (active)

**Q.** For `N#CC(/C=C/c1ccccc1)(NO)Nc1cccc(Cl)c1` (stereo not drawn), which growth inhibition is on record?
**A.** 99% (active)

**Q.** Which growth inhibition does the source give for `O=C(O)c1ccccc1C(c1ccccc1)c1ccccc1` here?
**A.** 84% (active)

**Q.** With `OCC1(c2ccccc2)OC1c1ccccc1` (stereo not drawn) as the compound, how does the growth inhibition read?
**A.** -44%

**Q.** Which growth inhibition does the source give for `COc1ccc(NS(=O)(=O)c2ccc(F)cc2)cc1` here?
**A.** -18%

**Q.** For `CCn1c2nc(=O)n(C)c(=O)c-2[n+]([O-])c2cc(C)ccc21`, which growth inhibition is on record?
**A.** 49%

**Q.** Which growth inhibition does the source give for `O=[N+]([O-])C(=C(Nc1ccccc1)Nc1ccccc1)C(Cl)=C(Cl)Cl` here?
**A.** 100% (active)

**Q.** For `CCC/C(=N\NC(=S)N(C)C)c1ccccn1`, which growth inhibition is on record?
**A.** 99% (active)

**Q.** Which growth inhibition does the source give for `O=C(CSc1cc[o+]cc1)c1cccc([N+](=O)[O-])c1` here?
**A.** 85% (active)

**Q.** Which growth inhibition does the source give for `CC12CCC(c3sc(N)c(C#N)c31)C2(C)C` (stereo not drawn) here?
**A.** -9%

**Q.** For `N#CC(C#N)=C(C1CC1)C1CC1`, which growth inhibition is on record?
**A.** 94% (active)

**Q.** For `Cc1c(N=Nc2cccc(F)c2)c(-c2ccccc2)nn1C(N)=S`, which growth inhibition is on record?
**A.** 98% (active)

**Q.** For `CN1COc2c(Cl)cc(Cl)cc2C1`, which growth inhibition is on record?
**A.** 86% (active)

**Q.** With `O=C1CCCCO1` as the compound, how does the growth inhibition read?
**A.** 1%

**Q.** With `Nc1cc2c(cc1/C=C(\C(=O)O)c1ccccc1)OCO2` as the compound, how does the growth inhibition read?
**A.** -2%

**Q.** With `Cc1cc2c(cc1C)C(=O)OC2=O` as the compound, how does the growth inhibition read?
**A.** 5%

**Q.** Which growth inhibition does the source give for `C(/Cc1ccc2c(c1)OCO2)=N\NC1=NCCCCN1` here?
**A.** -18%

**Q.** With `CCCCCCCCN(CCCCCCCC)CC(O)c1cc(-c2ccc(OC)cc2)nc2cc(Cl)ccc12` (stereo not drawn) as the compound, how does the growth inhibition read?
**A.** 84% (active)

**Q.** Which growth inhibition does the source give for `Cc1cc(C(=O)CBr)c(CN2C(=O)c3ccccc3C2=O)c(=O)n1C` here?
**A.** 99% (active)

**Q.** For `O=C(O)c1ccccc1-c1c2ccc(=O)c(Br)c-2oc2c(Br)c(O)ccc12`, which growth inhibition is on record?
**A.** 97% (active)

**Q.** With `O=C(Nc1cccc(NC(=O)c2cc(=O)c3ccccc3o2)n1)c1cc(=O)c2ccccc2o1` as the compound, how does the growth inhibition read?
**A.** 24%

**Q.** For `COC(=O)c1nc(=S)[nH]c(C(=O)OC)c1C(=O)c1ccc([N+](=O)[O-])cc1`, which growth inhibition is on record?
**A.** 93% (active)

**Q.** For `COC1/C=C\C=C(/C)C(=O)Nc2cc3nc4cc(Br)ccc4oc-3c(c2=O)CC(C)CC(OC)C(O)C(C)/C=C(\C)C1OC(N)=O` (stereo not drawn), which growth inhibition is on record?
**A.** 95% (active)

**Q.** Which growth inhibition does the source give for `NC(=S)C(=S)N/C=C(/c1ccc(Cl)cc1)S(=O)(=O)Cc1ccc(Cl)cc1` here?
**A.** 98% (active)

**Q.** For `O=C(Cc1ccccc1)c1ccccc1C(=O)NNc1ccccc1`, which growth inhibition is on record?
**A.** 22%
